How the values were obtained:
Assay in all cases: DAPPL (digital affinity profiling via proximity ligation, sequencing); 10 mM Tris-HCl pH 7.5, 50 mM NaCl, 1 mM DTT, 4% glycerol, room temperature, 30 min; GST-TFs on glutathione beads, 16-mer random dsDNA library, 0.1% formaldehyde crosslink after washing; high values mean tight binding
FLI1 = molecular target: T1, FLI1 (Homo sapiens, UniProt Q01543 1-452); conditions: protein: recombinant; tags: N-terminal GST; dsDNA, one strand shown
T1 sequence: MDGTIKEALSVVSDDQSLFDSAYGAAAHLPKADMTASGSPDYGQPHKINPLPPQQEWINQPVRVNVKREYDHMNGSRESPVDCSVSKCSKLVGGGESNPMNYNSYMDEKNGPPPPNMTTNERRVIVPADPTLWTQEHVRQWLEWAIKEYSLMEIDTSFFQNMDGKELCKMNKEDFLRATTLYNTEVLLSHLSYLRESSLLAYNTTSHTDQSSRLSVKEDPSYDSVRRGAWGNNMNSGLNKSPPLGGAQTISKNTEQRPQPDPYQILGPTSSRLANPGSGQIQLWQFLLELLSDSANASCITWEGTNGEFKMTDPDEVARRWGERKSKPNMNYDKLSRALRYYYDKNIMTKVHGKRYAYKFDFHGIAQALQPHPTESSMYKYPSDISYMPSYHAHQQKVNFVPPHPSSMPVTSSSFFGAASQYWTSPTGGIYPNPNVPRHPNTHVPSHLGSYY
Procedure, shortened: (§1)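 A tag-only sample was pooled with DNA-barcoded human transcription factors that had been expressed in yeast as GST fusions and captured on glutathione beads. The pools were incubated for 30 min at room temperature with 200 nmole of a random double-stranded 16-mer DNA library in Tris/NaCl/DTT/glycerol buffer, then washed, crosslinked with 0.1% formaldehyde, proximity-ligated (BsaI/T4 ligase, 1 h, 37 °C), PCR-amplified and sequenced on an Illumina NextSeq500. Binding signal is each hexamer's read frequency for a factor divided by its frequency for the tag-only sample.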

ELK1 = molecular target: T2, ELK1 (Homo sapiens, UniProt P19419 1-428); conditions: protein: recombinant; tags: N-terminal GST; dsDNA, one strand shown
T2 sequence: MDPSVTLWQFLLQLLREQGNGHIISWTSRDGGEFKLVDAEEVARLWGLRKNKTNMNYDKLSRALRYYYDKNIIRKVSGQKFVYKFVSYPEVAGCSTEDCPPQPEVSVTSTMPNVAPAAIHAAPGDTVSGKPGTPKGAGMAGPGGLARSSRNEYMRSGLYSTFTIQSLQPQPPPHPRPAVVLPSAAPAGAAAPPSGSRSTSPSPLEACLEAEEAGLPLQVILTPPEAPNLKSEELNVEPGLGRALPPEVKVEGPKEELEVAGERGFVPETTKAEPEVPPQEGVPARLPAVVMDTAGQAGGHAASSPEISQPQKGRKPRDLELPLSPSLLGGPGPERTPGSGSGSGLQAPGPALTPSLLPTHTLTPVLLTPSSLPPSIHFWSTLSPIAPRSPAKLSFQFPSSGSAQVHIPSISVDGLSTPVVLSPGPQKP
Procedure, shortened: as §1

GABPA = molecular target: T3, GABPA (Homo sapiens, UniProt Q06546 1-454); conditions: protein: recombinant; tags: N-terminal GST; dsDNA, one strand shown
T3 sequence: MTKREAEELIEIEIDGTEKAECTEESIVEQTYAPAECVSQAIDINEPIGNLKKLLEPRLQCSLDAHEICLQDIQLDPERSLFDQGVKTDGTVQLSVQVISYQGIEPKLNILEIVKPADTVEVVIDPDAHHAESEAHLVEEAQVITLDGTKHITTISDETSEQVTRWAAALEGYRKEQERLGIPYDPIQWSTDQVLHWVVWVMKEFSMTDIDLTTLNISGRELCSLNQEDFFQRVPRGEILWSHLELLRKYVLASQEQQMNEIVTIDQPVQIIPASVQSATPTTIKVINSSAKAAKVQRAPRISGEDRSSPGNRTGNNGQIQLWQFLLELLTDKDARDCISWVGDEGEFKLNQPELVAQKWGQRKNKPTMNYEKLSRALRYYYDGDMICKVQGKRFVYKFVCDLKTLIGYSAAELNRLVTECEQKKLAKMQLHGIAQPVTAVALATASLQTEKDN
Procedure, shortened: as §1

ERG = molecular target: T4, ERG (Homo sapiens, UniProt P11308 1-479); conditions: protein: recombinant; tags: N-terminal GST; dsDNA, one strand shown
T4 sequence: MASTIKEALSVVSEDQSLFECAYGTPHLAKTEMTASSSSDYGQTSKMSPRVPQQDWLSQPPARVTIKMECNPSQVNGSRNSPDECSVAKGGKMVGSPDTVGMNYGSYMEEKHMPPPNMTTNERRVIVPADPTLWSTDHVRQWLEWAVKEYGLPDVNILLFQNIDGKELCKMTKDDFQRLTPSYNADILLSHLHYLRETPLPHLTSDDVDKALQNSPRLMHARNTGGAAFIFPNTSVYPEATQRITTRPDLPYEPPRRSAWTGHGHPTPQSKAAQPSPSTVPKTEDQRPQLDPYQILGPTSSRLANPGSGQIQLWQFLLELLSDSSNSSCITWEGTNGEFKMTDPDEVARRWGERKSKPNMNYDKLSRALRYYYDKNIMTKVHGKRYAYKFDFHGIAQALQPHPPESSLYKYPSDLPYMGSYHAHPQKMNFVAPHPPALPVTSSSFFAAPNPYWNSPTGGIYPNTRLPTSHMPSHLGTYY
Procedure, shortened: as §1

ELF1 = ELF1 (Homo sapiens, UniProt P32519 1-619); conditions: protein: recombinant; tags: N-terminal GST; dsDNA, one strand shown
Procedure, shortened: as §1

EHF = molecular target: T5, EHF (Homo sapiens, UniProt Q9NZC4 1-300); conditions: protein: recombinant; tags: N-terminal GST; dsDNA, one strand shown
T5 sequence: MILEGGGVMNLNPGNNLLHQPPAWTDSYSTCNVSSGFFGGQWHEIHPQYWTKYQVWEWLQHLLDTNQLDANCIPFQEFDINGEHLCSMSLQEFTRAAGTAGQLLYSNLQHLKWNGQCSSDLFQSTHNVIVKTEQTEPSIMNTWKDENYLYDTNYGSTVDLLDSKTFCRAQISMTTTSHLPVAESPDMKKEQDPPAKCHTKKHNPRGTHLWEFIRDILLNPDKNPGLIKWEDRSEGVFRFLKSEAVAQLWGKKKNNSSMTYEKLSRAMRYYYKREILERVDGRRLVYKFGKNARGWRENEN
Procedure, shortened: as §1

SPI1 = SPI1 (Homo sapiens, UniProt P17947 1-270); conditions: protein: recombinant; tags: N-terminal GST; dsDNA, one strand shown
Procedure, shortened: as §1

SPIB = SPIB (Homo sapiens, UniProt Q01892 1-262); conditions: protein: recombinant; tags: N-terminal GST; dsDNA, one strand shown
Procedure, shortened: as §1

ELK3 = molecular target: T6, ELK3 (Homo sapiens, UniProt P41970 1-407); conditions: protein: recombinant; tags: N-terminal GST; dsDNA, one strand shown
T6 sequence: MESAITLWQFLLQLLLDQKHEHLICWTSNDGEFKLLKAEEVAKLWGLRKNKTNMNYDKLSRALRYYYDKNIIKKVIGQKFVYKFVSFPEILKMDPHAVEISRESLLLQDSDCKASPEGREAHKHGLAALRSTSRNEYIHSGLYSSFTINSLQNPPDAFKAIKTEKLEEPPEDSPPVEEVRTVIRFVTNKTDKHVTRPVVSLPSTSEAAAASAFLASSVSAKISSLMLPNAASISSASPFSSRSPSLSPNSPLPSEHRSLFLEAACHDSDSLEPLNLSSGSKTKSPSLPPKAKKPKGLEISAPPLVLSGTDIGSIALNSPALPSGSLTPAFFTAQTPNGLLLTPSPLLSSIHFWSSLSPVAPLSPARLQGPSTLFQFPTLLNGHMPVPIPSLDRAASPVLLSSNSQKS
Procedure, shortened: as §1

FEV = molecular target: T7, FEV (Homo sapiens, UniProt Q99581 1-238); conditions: protein: recombinant; tags: N-terminal GST; dsDNA, one strand shown
T7 sequence: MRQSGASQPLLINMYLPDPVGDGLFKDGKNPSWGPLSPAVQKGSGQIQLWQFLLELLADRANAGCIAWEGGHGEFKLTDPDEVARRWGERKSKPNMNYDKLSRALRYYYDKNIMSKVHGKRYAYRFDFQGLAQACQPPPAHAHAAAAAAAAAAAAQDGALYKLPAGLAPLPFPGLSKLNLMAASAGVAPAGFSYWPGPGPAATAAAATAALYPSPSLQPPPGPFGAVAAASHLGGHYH
Procedure, shortened: as §1

ETV5 = ETV5 (Homo sapiens, UniProt P41161 1-510); conditions: protein: recombinant; tags: N-terminal GST; dsDNA, one strand shown
Procedure, shortened: as §1

HSF1 = HSF1 (Homo sapiens, UniProt Q00613 1-529); conditions: protein: recombinant; tags: N-terminal GST; chain copies: 3; dsDNA, one strand shown
Procedure, shortened: as §1

SPIC = molecular target: T8, SPIC (Homo sapiens, UniProt Q8N5J4 1-248); conditions: protein: recombinant; tags: N-terminal GST; dsDNA, one strand shown
T8 sequence: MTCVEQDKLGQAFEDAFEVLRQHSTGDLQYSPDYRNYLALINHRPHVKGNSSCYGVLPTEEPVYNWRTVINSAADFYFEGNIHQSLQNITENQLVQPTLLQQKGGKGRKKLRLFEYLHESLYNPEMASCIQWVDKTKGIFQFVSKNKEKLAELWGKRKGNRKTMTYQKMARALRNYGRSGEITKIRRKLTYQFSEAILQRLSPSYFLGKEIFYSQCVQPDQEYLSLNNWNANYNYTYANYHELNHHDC
Procedure, shortened: as §1

ELF4 = ELF4 (Homo sapiens, UniProt Q99607 1-663); conditions: protein: recombinant; tags: N-terminal GST; dsDNA, one strand shown
Procedure, shortened: as §1

ELK4 = molecular target: T9, ELK4 (Homo sapiens, UniProt P28324-2 1-405); conditions: protein: recombinant; tags: N-terminal GST; dsDNA, one strand shown
T9 sequence: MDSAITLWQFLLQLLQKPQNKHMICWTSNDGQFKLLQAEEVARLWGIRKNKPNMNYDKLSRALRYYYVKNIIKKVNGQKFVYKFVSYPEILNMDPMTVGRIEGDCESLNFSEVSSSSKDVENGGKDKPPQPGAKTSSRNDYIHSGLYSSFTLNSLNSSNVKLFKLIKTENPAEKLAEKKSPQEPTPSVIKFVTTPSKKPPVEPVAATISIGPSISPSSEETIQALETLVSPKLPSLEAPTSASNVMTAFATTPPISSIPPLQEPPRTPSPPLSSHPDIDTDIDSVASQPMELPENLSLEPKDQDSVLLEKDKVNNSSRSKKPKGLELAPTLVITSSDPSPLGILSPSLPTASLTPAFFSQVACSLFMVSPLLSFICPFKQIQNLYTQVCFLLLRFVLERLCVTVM
Procedure, shortened: as §1

ETV2 = molecular target: T10, ETV2 (Homo sapiens, UniProt O00321 1-342); conditions: protein: recombinant; tags: N-terminal GST; dsDNA, one strand shown
T10 sequence: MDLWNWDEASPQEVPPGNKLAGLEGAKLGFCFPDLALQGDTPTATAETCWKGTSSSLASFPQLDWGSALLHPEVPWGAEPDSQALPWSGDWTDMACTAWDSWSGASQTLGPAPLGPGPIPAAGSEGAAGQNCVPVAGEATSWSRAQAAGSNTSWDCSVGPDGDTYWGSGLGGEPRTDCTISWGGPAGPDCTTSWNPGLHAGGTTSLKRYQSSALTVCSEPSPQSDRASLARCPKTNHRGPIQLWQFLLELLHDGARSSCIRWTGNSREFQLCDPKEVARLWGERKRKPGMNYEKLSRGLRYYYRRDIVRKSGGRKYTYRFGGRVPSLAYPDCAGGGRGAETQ
Procedure, shortened: as §1

ELF3 = molecular target: T11, ELF3 (Homo sapiens, UniProt P78545 1-371); conditions: protein: recombinant; tags: N-terminal GST; dsDNA, one strand shown
T11 sequence: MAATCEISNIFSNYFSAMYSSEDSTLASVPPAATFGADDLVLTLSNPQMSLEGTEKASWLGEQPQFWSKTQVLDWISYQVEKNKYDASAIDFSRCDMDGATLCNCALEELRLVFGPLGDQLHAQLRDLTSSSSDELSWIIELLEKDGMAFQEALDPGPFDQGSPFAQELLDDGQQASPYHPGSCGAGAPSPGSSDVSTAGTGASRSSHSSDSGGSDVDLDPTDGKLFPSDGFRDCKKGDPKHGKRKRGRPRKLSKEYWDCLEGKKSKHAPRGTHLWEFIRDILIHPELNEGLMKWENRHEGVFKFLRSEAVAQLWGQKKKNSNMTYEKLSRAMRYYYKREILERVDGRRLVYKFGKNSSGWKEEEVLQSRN
Procedure, shortened: as §1

CRX = CRX (Homo sapiens, UniProt O43186 1-299); conditions: protein: recombinant; tags: N-terminal GST; dsDNA, one strand shown
Procedure, shortened: as §1

ETV1 = ETV1 (Homo sapiens, UniProt P50549 1-477); conditions: protein: recombinant; tags: N-terminal GST; dsDNA, one strand shown
Procedure, shortened: as §1

Sequence of ELF4 (Q99607 whole entry): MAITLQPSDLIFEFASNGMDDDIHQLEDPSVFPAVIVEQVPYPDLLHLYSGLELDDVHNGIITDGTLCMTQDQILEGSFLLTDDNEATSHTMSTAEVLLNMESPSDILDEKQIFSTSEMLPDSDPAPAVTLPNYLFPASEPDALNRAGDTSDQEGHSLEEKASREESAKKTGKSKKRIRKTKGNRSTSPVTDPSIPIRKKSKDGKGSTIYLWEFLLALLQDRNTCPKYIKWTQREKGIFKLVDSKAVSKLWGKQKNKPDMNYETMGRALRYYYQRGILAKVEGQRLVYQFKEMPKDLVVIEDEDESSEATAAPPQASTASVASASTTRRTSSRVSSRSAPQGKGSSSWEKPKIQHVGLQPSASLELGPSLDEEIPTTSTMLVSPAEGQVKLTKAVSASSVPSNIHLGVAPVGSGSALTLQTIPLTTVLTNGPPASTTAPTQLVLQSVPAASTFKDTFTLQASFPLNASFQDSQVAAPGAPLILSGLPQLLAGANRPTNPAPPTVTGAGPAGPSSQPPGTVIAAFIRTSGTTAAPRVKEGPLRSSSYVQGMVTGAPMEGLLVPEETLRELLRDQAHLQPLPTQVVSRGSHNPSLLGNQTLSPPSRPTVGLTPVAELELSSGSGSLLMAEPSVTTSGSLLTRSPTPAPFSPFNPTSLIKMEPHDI
Sequence of HSF1 (Q00613 whole entry): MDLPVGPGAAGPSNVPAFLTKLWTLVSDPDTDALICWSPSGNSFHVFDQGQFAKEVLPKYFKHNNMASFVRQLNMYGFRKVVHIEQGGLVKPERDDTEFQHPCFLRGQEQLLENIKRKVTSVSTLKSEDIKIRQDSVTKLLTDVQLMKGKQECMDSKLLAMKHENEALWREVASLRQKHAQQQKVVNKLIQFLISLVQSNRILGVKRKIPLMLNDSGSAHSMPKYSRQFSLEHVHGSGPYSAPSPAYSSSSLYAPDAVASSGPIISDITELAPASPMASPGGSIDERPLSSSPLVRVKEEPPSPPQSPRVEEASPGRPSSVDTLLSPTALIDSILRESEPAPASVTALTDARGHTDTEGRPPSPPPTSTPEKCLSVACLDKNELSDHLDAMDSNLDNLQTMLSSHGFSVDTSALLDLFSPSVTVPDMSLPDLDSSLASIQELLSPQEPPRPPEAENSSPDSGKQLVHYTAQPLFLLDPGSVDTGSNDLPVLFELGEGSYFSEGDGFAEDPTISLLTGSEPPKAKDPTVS
Sequence of SPIB (Q01892 whole entry): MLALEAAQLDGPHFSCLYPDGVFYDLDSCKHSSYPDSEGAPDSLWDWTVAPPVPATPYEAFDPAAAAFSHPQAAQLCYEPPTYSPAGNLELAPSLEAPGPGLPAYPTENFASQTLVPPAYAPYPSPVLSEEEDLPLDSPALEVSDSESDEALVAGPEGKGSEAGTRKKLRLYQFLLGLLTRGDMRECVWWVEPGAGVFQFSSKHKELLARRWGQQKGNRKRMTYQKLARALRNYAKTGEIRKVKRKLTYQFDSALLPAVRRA
Sequence of ETV5 (P41161 whole entry): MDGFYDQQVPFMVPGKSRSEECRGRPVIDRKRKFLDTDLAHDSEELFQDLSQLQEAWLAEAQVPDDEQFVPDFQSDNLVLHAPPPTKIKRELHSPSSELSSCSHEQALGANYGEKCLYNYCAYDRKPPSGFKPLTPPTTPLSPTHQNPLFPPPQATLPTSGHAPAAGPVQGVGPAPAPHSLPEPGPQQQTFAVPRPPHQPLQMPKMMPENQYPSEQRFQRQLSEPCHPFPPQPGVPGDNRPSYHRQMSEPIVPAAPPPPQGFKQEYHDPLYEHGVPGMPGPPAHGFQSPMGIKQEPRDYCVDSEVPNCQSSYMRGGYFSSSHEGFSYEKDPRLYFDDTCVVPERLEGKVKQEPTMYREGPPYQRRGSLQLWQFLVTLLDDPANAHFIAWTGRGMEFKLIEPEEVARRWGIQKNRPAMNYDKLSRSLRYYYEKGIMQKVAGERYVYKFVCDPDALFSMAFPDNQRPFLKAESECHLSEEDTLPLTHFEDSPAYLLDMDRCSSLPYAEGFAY
Sequence of CRX (O43186 whole entry): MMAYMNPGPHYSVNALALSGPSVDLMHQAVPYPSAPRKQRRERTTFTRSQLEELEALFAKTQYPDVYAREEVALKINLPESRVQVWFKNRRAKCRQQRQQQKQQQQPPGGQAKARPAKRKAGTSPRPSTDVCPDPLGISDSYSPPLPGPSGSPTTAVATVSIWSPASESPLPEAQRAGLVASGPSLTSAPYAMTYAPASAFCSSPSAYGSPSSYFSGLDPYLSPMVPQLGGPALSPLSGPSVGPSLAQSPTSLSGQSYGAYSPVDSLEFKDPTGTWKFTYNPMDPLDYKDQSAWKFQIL
Sequence of ETV1 (P50549 whole entry): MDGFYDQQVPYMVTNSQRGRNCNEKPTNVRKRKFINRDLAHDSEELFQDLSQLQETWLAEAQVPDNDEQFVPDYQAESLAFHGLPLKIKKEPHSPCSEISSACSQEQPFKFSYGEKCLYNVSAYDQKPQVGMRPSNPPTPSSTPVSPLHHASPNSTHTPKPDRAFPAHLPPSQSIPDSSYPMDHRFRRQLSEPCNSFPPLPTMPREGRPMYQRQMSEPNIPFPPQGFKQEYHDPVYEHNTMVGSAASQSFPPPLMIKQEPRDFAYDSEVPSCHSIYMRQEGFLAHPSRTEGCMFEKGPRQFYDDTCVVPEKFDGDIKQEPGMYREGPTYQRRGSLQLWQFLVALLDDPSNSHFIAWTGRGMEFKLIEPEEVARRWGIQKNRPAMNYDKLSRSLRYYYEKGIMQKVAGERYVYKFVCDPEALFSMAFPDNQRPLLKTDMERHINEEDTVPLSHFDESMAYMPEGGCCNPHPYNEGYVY
Sequence of ELF1 (P32519 whole entry): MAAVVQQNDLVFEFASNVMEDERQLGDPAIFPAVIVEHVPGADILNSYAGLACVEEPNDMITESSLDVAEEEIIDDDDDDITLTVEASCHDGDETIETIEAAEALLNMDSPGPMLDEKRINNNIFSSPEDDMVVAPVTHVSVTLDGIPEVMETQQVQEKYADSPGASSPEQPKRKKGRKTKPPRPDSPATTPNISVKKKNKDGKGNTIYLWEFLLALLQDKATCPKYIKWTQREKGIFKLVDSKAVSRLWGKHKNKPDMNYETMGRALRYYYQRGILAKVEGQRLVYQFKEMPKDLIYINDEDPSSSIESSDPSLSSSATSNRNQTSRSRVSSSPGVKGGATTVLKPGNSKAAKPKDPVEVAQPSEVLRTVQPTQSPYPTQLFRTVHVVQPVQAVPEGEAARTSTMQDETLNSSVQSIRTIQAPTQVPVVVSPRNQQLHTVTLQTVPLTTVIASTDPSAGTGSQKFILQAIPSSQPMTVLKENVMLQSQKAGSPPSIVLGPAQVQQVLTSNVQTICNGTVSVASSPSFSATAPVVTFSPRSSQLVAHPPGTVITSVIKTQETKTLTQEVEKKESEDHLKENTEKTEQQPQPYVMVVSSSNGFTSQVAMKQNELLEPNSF

In the case of AACAAA, the binding signal (FLI1) is reported as 1.18 fold enrichment (6-mer frequency, TF over GST control), the binding signal (ELK1) is reported as 1.16 fold enrichment (6-mer frequency, TF over GST control) and the binding signal (GABPA) is reported as 1.1 fold enrichment (6-mer frequency, TF over GST control). For the same sequence, the binding signal (ERG) was 1.18 fold enrichment (6-mer frequency, TF over GST control), the binding signal (ELF1) was 1.14 fold enrichment (6-mer frequency, TF over GST control) and the binding signal (EHF) was 1.17 fold enrichment (6-mer frequency, TF over GST control). For the same sequence, the binding signal (SPI1) was 1.16 fold enrichment (6-mer frequency, TF over GST control), the binding signal (SPIB) was 1.15 fold enrichment (6-mer frequency, TF over GST control) and the binding signal (ELK3) was 1.27 fold enrichment (6-mer frequency, TF over GST control). The binding signal (FEV) was 1.2 fold enrichment (6-mer frequency, TF over GST control), the binding signal (ETV5) was 1.11 fold enrichment (6-mer frequency, TF over GST control) and the binding signal (HSF1) was 1.18 fold enrichment (6-mer frequency, TF over GST control). The binding signal (SPIC) was 1.14 fold enrichment (6-mer frequency, TF over GST control), the binding signal (ELF4) was 1.16 fold enrichment (6-mer frequency, TF over GST control) and the binding signal (ELK4) was 1.17 fold enrichment (6-mer frequency, TF over GST control). The binding signal (ETV2) was 1.26 fold enrichment (6-mer frequency, TF over GST control), the binding signal (ELF3) was 1.21 fold enrichment (6-mer frequency, TF over GST control) and the binding signal (CRX) was 1.14 fold enrichment (6-mer frequency, TF over GST control). For the same sequence, the binding signal (ETV1) was 1.19 fold enrichment (6-mer frequency, TF over GST control).
